# From the supplement of paper PMC8728848
# This is one part of a sample in which the strongest signals are shown more often than they occur.
# B1: Chaperone 60.2 (Mycobacterium tuberculosum), P9WPE7 (protein)
# chain: MAKTIAYDEEARRGLERGLNALADAVKVTLGPKGRNVVLEKKWGAPTITNDGVSIAKEIELEDPYEKIGAELVKEVAKKTDDVAGDGTTTATVLAQALVREGLRNVAAGANPLGLKRGIEKAVEKVTETLLKGAKEVETKEQIAATAAISAGDQSIGDLIAEAMDKVGNEGVITVEESNTFGLQLELTEGMRFDKGYISGYFVTDPERQEAVLEDPYILLVSSKVSTVKDLLPLLEKVIGAGKPLLIIAEDVEGEALSTLVVNKIRGTFKSVAVKAPGFGDRRKAMLQDMAILTGGQVISEEVGLTLENADLSLLGKARKVVVTKDETTIVEGAGDTDAIAGRVAQIRQEIENSDSDYDREKLQERLAKLAGGVAVIKAGAATEVELKERKHRIEDAVRNAKAAVEEGIVAGGGVTLLQAAPTLDELKLEGDEATGANIVKVALEAPLKQIAFNSGLEPGVVAEKVRNLPAGHGLNAQTGVYEDLLAAGVADPVKVTRSALQNAASIAGLFLTTEAVVADKPEKEKASVPGGGDMGGMDF
# B2: Spy 2007 (Streptococcus pyogenes), Q99XV3 (protein)
# chain: MKKGFFLMAMVVSLVMIAGCDKSANPKQPTQGMSVVTSFYPMYAMTKEVSGDLNDVRMIQSGAGIHSFEPSVNDVAAIYDADLFVYHSHTLEAWARDLDPNLKKSKVDVFEASKPLTLDRVKGLEDMEVTQGIDPATLYDPHTWTDPVLAGEEAVNIAKELGRLDPKHKDSYTKNAKAFKKEAEQLTEEYTQKFKKVRSKTFVTQHTAFSYLAKRFGLKQLGISGISPEQEPSPRQLKEIQDFVKEYNVKTIFAEDNVNPKIAHAIAKSTGAKVKTLSPLEAAPSGNKTYLENLRANLEVLYQQLK
# Experiments:
# Experiment in all cases: glycan array binding signal (z-score within array); higher = stronger binding
# Settings in all cases: glycan notation: IUPAC condensed, linker removed
# Fuc(a1-2)Gal(b1-4)GlcNAc = target: Fuc(a1-2)Gal(b1-4)GlcNAc
# Summary of the method: (§1)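 From the Consortium for Functional Glycomics database, 3228 arrays were curated, keeping only those whose protein sequence was available. Binding is given as a within-array Z-score averaged across arrays sharing a protein sequence and across linkers. Negative Z-scores can be read as non-binding.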
# [1] = target: Fuc(a1-2)Gal(b1-4)GlcNAc(b1-3)Gal(b1-4)GlcNAc(b1-3)Gal(b1-4)GlcNAc
# Summary of the method: as §1
# [2] = target: Fuc(a1-2)Gal(b1-4)GlcNAc6S
# Summary of the method: as §1
# Fuc(a1-2)[Gal(a1-3)]Gal = target: Fuc(a1-2)[Gal(a1-3)]Gal
# Summary of the method: as §1
# [3] = target: Gal(a1-3)Gal(b1-4)[Fuc(a1-3)]GlcNAc
# Summary of the method: as §1
# Gal(b1-2)Gal = target: Gal(b1-2)Gal
# Summary of the method: as §1
# [4] = target: Gal(b1-3)[Fuc(a1-4)]GlcNAc(b1-3)Gal(b1-4)GlcNAc
# Summary of the method: as §1
# [5] = target: Gal(b1-3)[Fuc(a1-4)]GlcNAc(b1-3)Gal(b1-4)[Fuc(a1-3)]GlcNAc
# Summary of the method: as §1
# Gal3S(b1-4)Glc6S = target: Gal3S(b1-4)Glc6S
# Summary of the method: as §1
# Gal3S6S(b1-4)GlcNAc6S = target: Gal3S6S(b1-4)GlcNAc6S
# Summary of the method: as §1
# [6] = target: GlcNAc(b1-4)Gal(b1-4)GlcNAc
# Summary of the method: as §1
# [7] = target: Man(a1-2)Man(a1-3)[Man(a1-2)Man(a1-6)]Man
# Summary of the method: as §1
# [8] = target: Man(a1-2)Man(a1-3)[Man(a1-2)Man(a1-6)]Man(a1-6)[Man(a1-2)Man(a1-2)Man(a1-3)]Man
# Summary of the method: as §1
# [9] = target: Neu5Ac(a2-3)Gal(b1-4)[Fuc(a1-3)]GlcNAc(b1-3)Gal
# Summary of the method: as §1
# [10] = target: Neu5Ac(a2-3)Gal(b1-4)[Fuc(a1-3)]GlcNAc(b1-6)[Gal(b1-3)]GalNAc
# Summary of the method: as §1
# [11] = target: Neu5Ac(a2-6)Gal(b1-4)GlcNAc(b1-2)Man(a1-3)[GlcNAc(b1-2)Man(b1-4)GlcNAc(b1-2)Man(a1-6)]Man(b1-4)GlcNAc(b1-4)GlcNAc
# Summary of the method: as §1
# [12] = target: Neu5Ac(a2-8)Neu5Ac(a2-8)Neu5Ac(a2-3)Gal(b1-4)Glc
# Summary of the method: as §1
# [13] = target: Fuc(a1-3)[Gal3S(b1-4)]GlcNAc
# Summary of the method: as §1
# [14] = target: Fuc(a1-3)[Neu5Ac(a2-3)]Gal(b1-4)GlcNAc(b1-3)GalNAc
# Summary of the method: as §1
# Gal(a1-6)Glc = target: Gal(a1-6)Glc
# Summary of the method: as §1
# Gal(b1-4)Glc = target: Gal(b1-4)Glc
# Summary of the method: as §1
# [15] = target: Gal(b1-4)GlcNAc(b1-2)Man(a1-6)Man(b1-4)GlcNAc(b1-4)GlcNAc
# Summary of the method: as §1
# [16] = target: Gal3S(b1-3)[Fuc(a1-4)]GlcNAc
# Summary of the method: as §1
# Gal3S(b1-4)Glc = target: Gal3S(b1-4)Glc
# Summary of the method: as §1
# Gal6S(b1-4)GlcNAc6S = target: Gal6S(b1-4)GlcNAc6S
# Summary of the method: as §1
# [17] = target: GalNAc(b1-4)GlcNAc(b1-2)Man(a1-3)[GalNAc(b1-4)GlcNAc(b1-2)Man(a1-6)]Man(b1-4)GlcNAc(b1-4)GlcNAc
# Summary of the method: as §1
# [18] = target: GlcNAc(a1-4)Gal(b1-4)GlcNAc(b1-3)Gal(b1-4)Glc
# Summary of the method: as §1
# [19] = target: GlcNAc(a1-4)Gal(b1-4)GlcNAc(b1-3)Gal(b1-4)[Fuc(a1-3)]GlcNAc(b1-3)Gal(b1-4)[Fuc(a1-3)]GlcNAc
# Summary of the method: as §1
# GlcNAc(b1-4)GlcNAc = target: GlcNAc(b1-4)GlcNAc
# Summary of the method: as §1
# [20] = target: GlcNAc(b1-4)GlcNAc(b1-4)GlcNAc(b1-4)GlcNAc(b1-4)GlcNAc
# Summary of the method: as §1
# Kdn(a2-6)Gal(b1-4)GlcNAc = target: Kdn(a2-6)Gal(b1-4)GlcNAc
# Summary of the method: as §1
# [21] = target: Man(a1-2)Man(a1-3)[Man(a1-6)]Man(a1-6)[Man(a1-2)Man(a1-3)]Man(b1-4)GlcNAc(b1-4)GlcNAc
# Summary of the method: as §1
# [22] = target: Neu5Ac(a2-3)Gal(b1-3)GlcNAc6S
# Summary of the method: as §1
# [23] = target: Neu5Ac(a2-3)Gal(b1-3)[Neu5Ac(a2-6)]GalNAc
# Summary of the method: as §1
# Neu5Ac(a2-3)Gal(b1-4)Glc = target: Neu5Ac(a2-3)Gal(b1-4)Glc
# Summary of the method: as §1
# [24] = target: Neu5Ac(a2-3)Gal(b1-4)GlcNAc6S
# Summary of the method: as §1
# [25] = target: Neu5Ac(a2-3)Gal(b1-4)[Fuc(a1-3)]GlcNAc(b1-3)Gal(b1-4)GlcNAc
# Summary of the method: as §1
Binder,glycan array binding signal (z-score) (Fuc(a1-2)Gal(b1-4)GlcNAc),glycan array binding signal (z-score) [1],glycan array binding signal (z-score) [2],glycan array binding signal (z-score) (Fuc(a1-2)[Gal(a1-3)]Gal),glycan array binding signal (z-score) [3],glycan array binding signal (z-score) (Gal(b1-2)Gal),glycan array binding signal (z-score) [4],glycan array binding signal (z-score) [5],glycan array binding signal (z-score) (Gal3S(b1-4)Glc6S),glycan array binding signal (z-score) (Gal3S6S(b1-4)GlcNAc6S),glycan array binding signal (z-score) [6],glycan array binding signal (z-score) [7],glycan array binding signal (z-score) [8],glycan array binding signal (z-score) [9],glycan array binding signal (z-score) [10],glycan array binding signal (z-score) [11],glycan array binding signal (z-score) [12],glycan array binding signal (z-score) [13],glycan array binding signal (z-score) [14],glycan array binding signal (z-score) (Gal(a1-6)Glc),glycan array binding signal (z-score) (Gal(b1-4)Glc),glycan array binding signal (z-score) [15],glycan array binding signal (z-score) [16],glycan array binding signal (z-score) (Gal3S(b1-4)Glc),glycan array binding signal (z-score) (Gal6S(b1-4)GlcNAc6S),glycan array binding signal (z-score) [17],glycan array binding signal (z-score) [18],glycan array binding signal (z-score) [19],glycan array binding signal (z-score) (GlcNAc(b1-4)GlcNAc),glycan array binding signal (z-score) [20],glycan array binding signal (z-score) (Kdn(a2-6)Gal(b1-4)GlcNAc),glycan array binding signal (z-score) [21],glycan array binding signal (z-score) [22],glycan array binding signal (z-score) [23],glycan array binding signal (z-score) (Neu5Ac(a2-3)Gal(b1-4)Glc),glycan array binding signal (z-score) [24],glycan array binding signal (z-score) [25]
B1,1.32,-0.159,4.33,-0.04,-0.652,-0.591,3.11,-0.254,4.1,3.22,-0.93,1.47,-1.16,-0.716,-0.295,3.89,-0.208,–,–,–,–,–,–,–,–,–,–,–,–,–,–,–,–,–,–,–,–
B2,0.299,–,–,–,–,–,–,–,–,–,–,–,–,–,–,–,–,0.277,5.41,-0.074,-0.461,-0.392,3.35,-0.543,5.95,3.5,0.12,3.22,-0.446,4.65,-0.715,-0.649,-0.663,1.08,0.127,1.47,0.479
